Assay outcomes deposited in PubChem BioAssay by National Center for Advancing Translational Sciences (NCATS).
Sampled rows, rich in hits. Any-hit rate of the full collection: about 8.7%.
Sfp inh = inhibitors of Bacillus subtilis Sfp phosphopantetheinyl transferase; Biochemical Sfp PPTase activity, qHTS; Potency, µM, for the others: largest response in the series, negative = inhibition, hits mostly inhibitors; 310,000 compounds, 3.5% hits; AID 1490;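 also: the enzyme is Sfp with the accession as filed and its product quenches rhodamine fluorescence; 0% = enzyme reaction without inhibitor and -100% = no enzyme wells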
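Fluorescence-quenching assay with 15 nM Sfp, 5 uM rhodamine-CoA and 12.5 uM BHQ-2-labelled ybbR peptide in pH 7.6 Hepes/MgCl2 buffer. Enzyme was pre-incubated with compound for 15 min at room temperature. Rate was taken from the 30-min fluorescence change (525/598 nm).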
JMJD2A Tudor inh = JMJD2A Tudor domain (human) inhibition. O75164. 390,000 compounds, 4.4% hits. AID 504339. AlphaScreen JMJD2A-Tudor / H3K4me3 peptide binding. Potency, µM (series often up to 114 µM), inactives show top-dose activity change, negative = inhibition, actives largely listed as inhibitors; also: % is scaled to controls: 0 for no effect and ±100 for the full control effect; nearly all actives have a fitted effect of over 50% in size
Target sequence (O75164 whole entry, looked up, the tested form may be a part): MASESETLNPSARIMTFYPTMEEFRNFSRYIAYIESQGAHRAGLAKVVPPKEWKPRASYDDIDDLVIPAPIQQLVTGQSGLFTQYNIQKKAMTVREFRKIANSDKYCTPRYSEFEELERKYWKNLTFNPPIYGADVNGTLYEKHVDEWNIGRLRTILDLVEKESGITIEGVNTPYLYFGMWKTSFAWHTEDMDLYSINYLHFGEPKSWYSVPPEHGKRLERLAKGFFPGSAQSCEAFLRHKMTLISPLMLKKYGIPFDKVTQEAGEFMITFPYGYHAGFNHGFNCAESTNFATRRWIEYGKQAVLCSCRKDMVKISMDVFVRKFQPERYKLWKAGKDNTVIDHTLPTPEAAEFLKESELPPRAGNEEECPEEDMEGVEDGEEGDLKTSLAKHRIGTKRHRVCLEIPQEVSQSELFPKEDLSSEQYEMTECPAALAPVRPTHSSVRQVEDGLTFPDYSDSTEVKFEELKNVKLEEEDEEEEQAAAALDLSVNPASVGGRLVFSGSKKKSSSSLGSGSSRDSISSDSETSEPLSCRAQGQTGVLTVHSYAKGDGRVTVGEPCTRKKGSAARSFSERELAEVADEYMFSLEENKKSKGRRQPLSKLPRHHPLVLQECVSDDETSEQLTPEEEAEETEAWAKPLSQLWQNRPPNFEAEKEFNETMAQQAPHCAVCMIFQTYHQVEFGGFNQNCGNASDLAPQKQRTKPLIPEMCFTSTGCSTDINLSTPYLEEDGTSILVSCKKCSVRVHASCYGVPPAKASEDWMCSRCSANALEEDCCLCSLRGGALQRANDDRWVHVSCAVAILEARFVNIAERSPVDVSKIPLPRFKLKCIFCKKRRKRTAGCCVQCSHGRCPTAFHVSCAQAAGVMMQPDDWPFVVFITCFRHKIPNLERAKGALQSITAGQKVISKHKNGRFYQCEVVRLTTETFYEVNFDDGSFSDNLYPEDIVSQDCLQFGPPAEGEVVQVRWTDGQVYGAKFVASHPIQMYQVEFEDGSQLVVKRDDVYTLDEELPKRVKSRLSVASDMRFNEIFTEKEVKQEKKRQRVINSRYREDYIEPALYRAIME
BAZ2B block = inhibitors of human BAZ2B bromodomain; 360,000 compounds, 4.4% hits; Q9UIF8; Potency, µM (titrated, usually from 114 µM), without a hit: at the top dose activity change, negative = inhibition, most hits filed as inhibitors; AID 504333; AlphaScreen BAZ2B-H3K14Ac peptide displacement; also: % is scaled to controls: 0 for no effect and ±100 for the full control effect; nearly all actives have a fitted effect of over 60% in size
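Complex of BAZ2B and biotin-H3K14Ac (50 nM apiece) forms over 30 min at RT, then faces library compounds up to 110 uM for another 30 min; AlphaScreen beads added, 20 min dark incubation, luminescence read.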
ALOX12 inh = ALOX12 (human) lipoxygenase inhibition; P18054; purified 12hLO, xylenol orange hydroperoxide absorbance; Potency, µM (top dose mostly 108 µM), without a hit: at the top dose activity change, negative = inhibition, usual class: inhibitors; 580,000 compounds, 1.1% hits; AID 1671190; also: % is scaled to controls: 0 for no effect and ±100 for the full control effect
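Purified human 12hLO at 150 nM in 25 mM Hepes, 0.01% Triton X-100, pH 7.0, preincubated 15 min at room temperature with compound. Reaction started with 40 uM arachidonic acid, 30 min at room temperature. Hydroperoxide measured by Fe-xylenol orange, 573/405 nm absorbance ratio.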
G9a inh = inhibitors of human histone lysine methyltransferase G9a; Q96KQ7; G9a H3K9 monomethylation, AlphaScreen, 2 h; Potency, µM (highest dose often 102 µM), for the others: at the highest dose activity, negative = inhibition, hits mostly inhibitors; 350,000 compounds, 8.8% hits; AID 504332; also: % is scaled to controls: 0 for no effect and ±100 for the full control effect; nearly all actives have a fitted effect of over 75% in size
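G9a (20 nM) was preincubated 15 min with compound, then reacted 2 h at room temperature with 500 nM biotin-H3K9 peptide and 20 µM SAM. Monomethyl-H3K9 detected by AlphaScreen using anti-H3K9me1 antibody.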
HP1b binding inh = inhibitors of HP1-beta chromodomain binding to methylated histone tails; P83916; AlphaScreen HP1-beta / biotin-H3K9me3 peptide binding; Potency, µM (highest dose often 114 µM), inactives show at the top dose activity change, negative = inhibition, actives largely listed as inhibitors; 390,000 compounds, 0.56% hits; AID 540317; also: nearly all actives have a fitted effect of over 70% in size
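AlphaScreen: HP1-beta (50 nM) preformed 30 min with biotin-H3(1-18)K9me3 peptide (50 nM) in PBS pH 7.4, 0.01% Tween-20. Compound added for 30 min at RT, then streptavidin donor/nickel chelate acceptor beads (10 ug/mL) for 30 min.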
An asterisk follows results filed as active; [ ] = remark or other dose. Calls follow the shape of the dose curve; as a rule, active = well fitted curve in the direction sought with a large enough effect; inconclusive = small, poorly fitted or top-dose-only effect, or another doubt; inactive = no such curve, though single readings can be large; an effect the other way counts as inactive or inconclusive. Potency is read from the fitted curve at half-maximal effect.

How did COn1c(SC2CCCCC2)nc2ccccc2c1=O do in these assays?
Sfp inh: -19%; JMJD2A Tudor inh: 27%; BAZ2B block: 43%; ALOX12 inh: inconclusive; G9a inh: 22µM*; HP1b binding inh: 78%

How did N#Cc1c(NCCCO)nc(NCc2ccccc2)c2c1CCN(Cc1ccccc1)C2 do in these assays?
Sfp inh: -26%; JMJD2A Tudor inh: 56µM*; BAZ2B block: 32µM*; ALOX12 inh: inconclusive; G9a inh: 40µM*; HP1b binding inh: inconclusive

What do the screens show for `CCOc1ccc(NC(=O)Nc2ccc(F)c(-c3nnc(-c4ccccc4)o3)c2)cc1`?
ALOX12 inh: 4%

What do the screens show for `CCOC(=O)c1cc(-c2ccccn2)nc2c1c(C)nn2-c1ccc(C)cc1`?
ALOX12 inh: -2%

Results for Cc1ccc(S(=O)(=O)Oc2ccccc2C2C3=C(CCCC3=O)OC3=C2C(=O)CCC3)cc1 ?
ALOX12 inh: 6%

How did COc1ccc(C2=Nn3c(nnc3-c3ccccn3)SC2)cc1 do in these assays?
Sfp inh: -9%; JMJD2A Tudor inh: 40µM*; BAZ2B block: 25µM*; ALOX12 inh: -10%; G9a inh: -97%; HP1b binding inh: 25%

Results for CCOc1cccc(CN2CCN(c3cccc(C(F)(F)F)c3)CC2)c1O ?
Sfp inh: inconclusive; JMJD2A Tudor inh: -23%; BAZ2B block: -15%; ALOX12 inh: inconclusive; G9a inh: -36%[12.7 µM]; HP1b binding inh: 18%

What do the screens show for `CC1CCC(COC(=O)C[N+]2(C)CCCCC2)C(C)C1` (stereo unspecified)?
ALOX12 inh: 22µM*

Results for C=CCn1c(-c2oc3nc(-c4ccccc4)cc(-c4ccccc4)c3c2N)n[nH]c1=S ?
Sfp inh: -29%; JMJD2A Tudor inh: inconclusive; BAZ2B block: -32%; ALOX12 inh: inconclusive; G9a inh: 32µM*; HP1b binding inh: inconclusive

What do the screens show for `COc1cccc(C2NC(=S)NC3=C2CCc2ccccc23)c1` (stereo unspecified)?
Sfp inh: 50µM*; JMJD2A Tudor inh: -12%; BAZ2B block: -6%; ALOX12 inh: inconclusive; G9a inh: 7.9µM*; HP1b binding inh: -3%

What do the screens show for `COc1ccc(OC)c2c(=S)c3ccccc3[nH]c12`?
Sfp inh: 56µM*; ALOX12 inh: inconclusive

What do the screens show for `CCOC(=O)NC(Nc1ccc(Cl)cc1)(C(=O)OCC)C(F)(F)F` (stereo unspecified)?
ALOX12 inh: 2%

Results for COc1ccc(N2CCN(C(c3ccccc3F)c3sc4nc(-c5ccco5)nn4c3O)CC2)cc1 (stereo unspecified) ?
JMJD2A Tudor inh: inconclusive; BAZ2B block: 40µM*; ALOX12 inh: -29%; G9a inh: inconclusive; HP1b binding inh: inconclusive

How did CN(CCCCCCN(C)Cc1ccccc1O)Cc1ccccc1O do in these assays?
Sfp inh: inconclusive; JMJD2A Tudor inh: 20µM*; BAZ2B block: 50µM*; ALOX12 inh: inconclusive; HP1b binding inh: inconclusive

What do the screens show for `CC(=O)c1cccc(NC(=S)NC(=O)Cc2ccccc2)c1`?
Sfp inh: 15%; JMJD2A Tudor inh: -3%; BAZ2B block: inconclusive; ALOX12 inh: -24%; G9a inh: 22µM*; HP1b binding inh: 54%

What do the screens show for `COc1ccccc1Nc1nc(NCc2ccco2)c2ccccc2n1`?
Sfp inh: -29%; JMJD2A Tudor inh: -31%; BAZ2B block: inconclusive; ALOX12 inh: inconclusive; G9a inh: 50µM*; HP1b binding inh: 11%

How did COc1ccccc1N=Cc1c(C)[nH]n(-c2ccc(C)cc2C)c1=O do in these assays?
Sfp inh: -6%; JMJD2A Tudor inh: inconclusive; BAZ2B block: -32%; ALOX12 inh: -2%; G9a inh: 50µM*; HP1b binding inh: inconclusive

Results for CCc1cccc(C)c1NC(=S)NCc1ccccc1 ?
Sfp inh: 19%; JMJD2A Tudor inh: -11%; BAZ2B block: -8%; ALOX12 inh: inconclusive; G9a inh: 32%[59 µM]; HP1b binding inh: 16%

What do the screens show for `NC(=O)c1c(NC(=O)c2ccccc2)sc2c1CCC2`?
Sfp inh: -3%; JMJD2A Tudor inh: -12%; BAZ2B block: inconclusive; ALOX12 inh: inconclusive; G9a inh: -44%; HP1b binding inh: 68%

What do the screens show for `Cc1ccc([C@@H]2[C@@H]3C(=O)N(C)C(=O)[C@@H]3[C@]3(C)C(=O)N(Cc4ccccc4)CC(=O)N23)o1`?
Sfp inh: -11%; JMJD2A Tudor inh: -7%; BAZ2B block: 18%; HP1b binding inh: 64%

What do the screens show for `COc1ccc(C(=O)NCC2Cn3cccc3C(=O)N2CC(C)C)cc1` (stereo unspecified)?
ALOX12 inh: 30%

How did COc1cccc(C(=O)Nc2nnc(S(=O)(=O)N(C)Cc3ccccc3)s2)c1 do in these assays?
Sfp inh: 14%; JMJD2A Tudor inh: -14%; BAZ2B block: -16%; ALOX12 inh: 2%; G9a inh: 21%; HP1b binding inh: 46%

What do the screens show for `O=C(Nc1cccc2ncccc12)c1ccc2ccccc2c1`?
ALOX12 inh: 11µM*

Results for CCCCCCCCC[n+]1cccc2c3ccccc3ccc21 ?
Sfp inh: -9%; JMJD2A Tudor inh: 6%; BAZ2B block: 9%; HP1b binding inh: 42%

How did CCc1ccc(-c2nc(COC(=O)c3c(C)nsc3N)cs2)cc1 do in these assays?
ALOX12 inh: 15%

Results for CCn1nccc1C(=O)N1CCC(C(=O)N2CCCCCCNC(=O)CC2)CC1 ?
ALOX12 inh: 29%

How did N/N=C(\Cc1cscn1)c1ccc(O)cc1O do in these assays?
Sfp inh: -24%; JMJD2A Tudor inh: -14%; BAZ2B block: -14%; ALOX12 inh: 16%; G9a inh: 10µM*; HP1b binding inh: 36%

What do the screens show for `COc1ccc(-c2cc(C(F)(F)F)nc(-n3cc(Br)cn3)n2)cc1`?
Sfp inh: 22µM*; JMJD2A Tudor inh: -3%; BAZ2B block: 23%; ALOX12 inh: 0%; G9a inh: 8%[12.7 µM]; HP1b binding inh: 35%
